Compounds with a hit are over-represented: about 3.1% of the library has one in this group of screens.
dFosB act-1: activators of mouse delta FosB homodimer. P13346. AID 493131. activation, % at 25 µM. actives 0.99% (n = 340,000). purified delta FosB, TAMRA-CDK5 oligo fluorescence polarization; percent of positive-control signal above neutral wells;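 active means mean activation above about 17%, with every replicate also reaching it, limit read from the data, passing the limit was not always enough; inconclusive means only one of the two conditions met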
RAD52 anneal inh: inhibitors of human RAD52 DNA annealing. AID 651710. P43351. actives 0.46% (n = 360,000). recombinant RAD52 DNA annealing, FRET fluorescence. inhibition, % at 18.7 µM;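 active means every replicate showing at least 50% inhibition; inconclusive means mean inhibition at least 50% but not in every replicate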
DENV2 CPE: DENV2-induced cell death inhibition | DENV2-infected cells, cytopathic effect rescue, plate reader | CPE inhibition, % at 9.99 µM | actives 1.7% (n = 350,000) | AID 651640; in the data active means CPE inhibition above about 20%, passing the limit was not always enough; inconclusive means no clear call, values can overlap the other calls; tested in BHK-21 cells
GSIS activator: GLuc luminescence reporter in INS-1E cells, primary screen for activators of glucose-dependent secretion of insulin; INS-1E GLuc reporter insulin secretion, 2-3 h; activation, % at 16.6 µM; actives 0.61% (n = 370,000); AID 743287;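 active means lowest replicate activation of at least 40%, so every replicate reaches that level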
RAD54 branch: RAD54 (human) branch migration inhibition; RAD54 Holliday junction branch migration, FAM/BHQ fluorescence; inhibition, % at 10.4 µM; Q92698; actives 0.14% (n = 360,000); AID 602329;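 active means mean normalized replicate activity at least 40 and at least half of replicates scoring 40 or more; inconclusive means only one of the two criteria met; inactive means mean below 40 and under half of replicates reaching 40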;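 further: inhibitors cause a drop in the FAM fluorescence signal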
Target sequence (Q92698 whole entry, looked up): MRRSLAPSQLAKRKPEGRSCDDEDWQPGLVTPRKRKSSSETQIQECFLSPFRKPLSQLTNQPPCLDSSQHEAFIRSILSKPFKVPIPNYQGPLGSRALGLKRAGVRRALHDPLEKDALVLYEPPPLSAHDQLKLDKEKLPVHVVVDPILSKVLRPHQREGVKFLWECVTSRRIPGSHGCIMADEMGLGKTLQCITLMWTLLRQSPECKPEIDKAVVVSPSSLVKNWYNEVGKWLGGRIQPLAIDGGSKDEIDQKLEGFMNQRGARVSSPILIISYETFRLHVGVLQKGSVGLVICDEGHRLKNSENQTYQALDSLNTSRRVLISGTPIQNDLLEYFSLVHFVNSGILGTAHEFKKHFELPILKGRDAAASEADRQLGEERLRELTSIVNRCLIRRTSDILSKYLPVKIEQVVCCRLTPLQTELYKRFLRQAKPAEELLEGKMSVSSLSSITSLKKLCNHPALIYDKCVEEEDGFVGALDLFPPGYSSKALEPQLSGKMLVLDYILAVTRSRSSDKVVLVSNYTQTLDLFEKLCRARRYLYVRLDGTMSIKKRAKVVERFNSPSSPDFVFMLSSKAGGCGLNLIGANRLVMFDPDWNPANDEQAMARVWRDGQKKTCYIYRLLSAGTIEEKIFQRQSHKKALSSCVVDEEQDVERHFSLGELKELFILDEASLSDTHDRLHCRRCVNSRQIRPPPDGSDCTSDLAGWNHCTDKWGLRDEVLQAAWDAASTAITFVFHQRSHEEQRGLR
AF4-AF9 inh: MLL-AF4/AF9 protein interaction inhibition | actives 0.47% (n = 350,000) | AlphaScreen, biotin-AF4 peptide binding to FLAG-AF9 | inhibition, % at 10 µM | P42568;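 active means every replicate reaching a set inhibition limit, whatever the replicate mean, cut at about 25% in these data; inconclusive means mean inhibition reaches that limit but some replicates miss it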
dFosB act-2: activators of mouse delta FosB homodimer DNA binding; 2,400 tested, under 10 active; activation, % at 24.9 µM; purified delta FosB, TAMRA-CDK5 oligo fluorescence polarization; normalised: neutral wells 0, positive control 100; shares compounds with dFosB act-1;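 active means highest replicate activation at or above 34% and every replicate reaching that threshold; inconclusive means meets only one of the two criteria; inactive means meets neither criterion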;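 further: higher polarization means more probe DNA bound by delta FosB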
A number is an active result; . = inactive; ? = inconclusive; / = no result shown.

SMILES	dFosB act-1	RAD52 anneal inh	DENV2 CPE	GSIS activator	RAD54 branch	AF4-AF9 inh	dFosB act-2
O=C(C[C@H]1C[C@H]2c3cc(NC(=O)C4CCC4)ccc3O[C@H]2[C@H](CO)O1)NC1CCCCC1	/	.	.	.	.	.	/
O=C(CCn1c(=S)[nH]c2cc3c(cc2c1=O)OCO3)NCCc1ccccc1Cl	/	.	.	.	.	.	/
Cc1ccc(NC(=S)NCc2ccc3[nH]c4c(c3c2)CCCC4)cc1	.	.	.	/	.	.	/
Cc1cccc(S(=O)(=O)N2CCCCN3[C@H](CO)[C@H](c4ccc(C#C[C@H](C)O)cc4)[C@H]3C2)c1	/	.	.	.	.	.	/
Cc1cc(O)c(-c2cc(C(=O)Nc3ccc(S(=O)(=O)N4CCOCC4)cc3)[nH]n2)cc1C	25	/	/	/	.	/	.
Cc1cccc(S(=O)(=O)N2[C@@H]3c4cccc(=O)n4C[C@H]2[C@H](CO)[C@H]3C(=O)NC2CCC2)c1	/	.	.	.	.	.	/
N#Cc1ccc(-c2cccnc2)nc1SCc1ccc(Cl)cc1Cl	108	/	/	/	.	/	.
CCOc1ccc2nc(NC(=O)CC3Oc4ccccc4NC3=O)sc2c1 (stereo not drawn)	29	.	.	.	.	.	.
O=C1N[C@H](c2ccccc2)COCn2nncc2CC[C@H]1Cc1ccccc1	/	.	.	.	/	.	/
CC(=O)NC(=S)Nc1ccc(NC(=S)NC(=O)c2cccs2)cc1	37.0	.	.	.	.	.	.
CN1/C(=C\C=N\NC(=O)c2ccccc2Br)C(C)(C)c2ccccc21	.	/	/	.	.	/	/
Cc1cccc(C)c1NC(=O)Cn1nc(-c2ccccc2)nc1-c1ccccc1	45.3	/	/	/	.	/	.
CN(C)c1nc(NCc2ccccc2)nc(N/N=C/c2cccc(Br)c2)n1	57	.	.	.	.	.	.
CCC(=O)N1CC2(C1)[C@@H](c1ccccc1)[C@@H](CO)N2CC1CCOCC1	/	.	.	.	/	.	/
CCc1nnc2n1N=C(c1ccc(-c3cc(Cl)ccc3Cl)o1)CS2	30	/	/	/	.	/	.
Cc1nc2sc(C#N)c(N)c2c2c1CCCC2	.	/	/	/	.	/	/
COc1ccccc1C(=O)Nc1nc2cc3c(cc2s1)OCCO3	31	/	/	/	.	/	.
COc1ccc(NC(=O)Nc2ccc3c(c2)C(=O)N([C@H](C)CO)C[C@H](C)[C@@H](CN(C)S(=O)(=O)c2ccc(C)cc2)OCCCC[C@@H](C)O3)cc1	/	.	.	.	.	.	/
O=C(C[C@@H]1C=C[C@H](NC(=O)Cc2ccccn2)[C@@H](CO)O1)NCCCN1CCOCC1	/	.	.	.	.	.	/
O=C(Nc1ccc(-c2nc3ccccc3[nH]2)cc1)c1c(F)c(F)c(F)c(F)c1F	29	.	.	.	.	.	.
Cc1ccc(-n2nnnc2SCC(=O)Nc2ccc3c(c2)COC3=O)cc1C	54	/	/	.	.	/	.
COc1ccc(C(=O)Nc2ccc3c(c2)C(=O)NC3=O)cc1	49	.	?	.	.	.	.
CCOC(=O)[C@H]1[C@H]2COc3ccc(C)cc3[C@@H]2N2C(=O)c3ccc(Cl)cc3NC(=O)[C@@]12C	.	.	.	.	.	.	/
CCOC(=O)c1ccc(NC(=O)CC2S/C(=N/N=C3/NC(=O)CS3)NC2=O)cc1 (stereo not drawn)	23	.	.	.	/	.	.
Cc1cccc(-c2ccc([C@H]3[C@H](CO)N4CCCCN(S(=O)(=O)c5cccc(C)c5)C[C@@H]34)cc2)c1	/	.	.	.	.	.	/
SMILES	dFosB act-1	RAD52 anneal inh	DENV2 CPE	GSIS activator	RAD54 branch	AF4-AF9 inh	dFosB act-2
COC(=O)[C@H]1[C@H](CO)[C@H]2Cn3c(ccc(-c4ccncc4)c3=O)[C@H]2N1CC1CCCCC1	/	.	.	.	.	.	/
CS(=O)(=O)c1ccc2nc(NC(=O)Nc3cccc(Cl)c3)sc2c1	.	.	.	.	/	.	/
COc1cc(-c2nc(-c3cccnc3)no2)cc(OC)c1OC	.	/	/	.	.	/	/
O=C(C[C@@H]1CC[C@H]2[C@@H](COC[C@@H](O)CN2Cc2cccc(C(F)(F)F)c2)O1)NCCc1ccncc1	/	.	.	.	.	.	/
COc1ccc(CCNC(=O)c2nnn(CC(=O)Nc3ccc(C)cc3C)c2N)cc1OC	53	.	.	.	.	.	.
COc1ccc2c3c([nH]c2c1)[C@@H](CO)N(C(=O)c1ccccc1)CC31CCN(C(=O)NC(C)C)CC1	/	.	.	.	/	.	/
COC(=O)C1=C(COc2ccccc2)NC(=O)NC1c1ccc(Br)cc1 (stereo not drawn)	35.5	.	?	/	.	.	.
COc1ccc(Cn2c(=N)c(C(=O)NC3CCCCC3)cc3c(=O)n4ccccc4nc32)cc1	33.9	.	.	.	.	.	.
Cc1ccc(NC(=O)CSc2nnnn2-c2ccc3c(c2)OCO3)cc1C	40	/	/	/	.	/	.
CCC(=O)Nc1ccc2c(c1)OC[C@@H](C)N(C(C)=O)C[C@H](C)[C@@H](OC)CN(C)C2=O	/	.	.	.	.	.	/
O=c1cc(O)c2c(=O)n(-c3ccccc3)c3c(c2o1)CCCCC3	.	/	/	.	.	/	/
CC(=O)c1ccc(OCC(=O)Nc2ccccc2C(=O)NC2CC2)cc1	30.3	.	?	.	.	.	.
CC(=O)c1ccc(C(=O)Nc2ccc3c(c2)C(=O)NC3=O)cc1	32	.	.	.	.	.	.
CCNC(=O)C[C@H]1CC[C@@H]2[C@H](COC[C@@H](O)CN2C(=O)c2cc(Cl)cc(Cl)c2)O1	/	.	.	.	.	.	/
CCN(CC)S(=O)(=O)c1cccc(C(=O)Nc2nc3cc4c(cc3s2)OCCO4)c1	23	.	.	.	.	.	.
O=C(/C=C/c1ccccc1)Nc1ccc(Br)cn1	23	.	.	.	/	.	.
COc1ccc(CCNc2ccc(C(CC(N)=O)NC(=O)c3ccccc3)cc2[N+](=O)[O-])cc1 (stereo not drawn)	32	/	/	.	.	/	.
COc1ccc(Cl)cc1NC(=O)NCc1ccc2c(c1)OCO2	62	.	.	.	.	.	.
C[C@H](CO)N1C[C@H](C)[C@H](CN(C)C(=O)C2CCCCC2)Oc2ncc(-c3cccc(F)c3)cc2C1=O	/	.	.	.	.	.	/
CCCN1C[C@H](C)[C@@H](OC)CN(C)C(=O)c2cc(NC(=O)c3cccc(F)c3)ccc2OC[C@H]1C	/	.	.	.	.	.	/
O=[N+]([O-])c1ccc(OCCOc2ccccc2/C=N/n2cnnc2)cc1	35.9	.	.	.	/	.	.
Cc1cc(NC(=O)CSc2nnc(COc3cccc(C)c3C)n2C)no1	21	/	/	.	.	/	.
O=C(Nc1ccccc1Cl)N(Cc1nc2ccccc2c(=O)[nH]1)Cc1cccs1	33	/	/	.	/	/	.
O=C(CNC(=O)c1ccc(Br)o1)Nc1cccc(-c2cnc3ccccc3n2)c1	19	/	/	/	.	/	.
O=C1CC(c2ccc(O)cc2)Oc2cc(O)cc(O)c21 (stereo not drawn)	.	.	.	.	.	.	/
